Consider 9 compounds from PubChem BioAssay (EPA / NIEHS).

Experiment [1] in a line: STM_H9_OrnCyssISnorm_ratio: Stemina devTOX quickPredict H9 human embryonic stem cell (hESC)-based Assay for Ornithine (ORN):Cystine (CYSS) Ratio (AID 2283714). In outline: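 Undifferentiated H9 hESCs were exposed to compound for 72h with media and chemical replaced every 24h. Final 24-h conditioned media were deproteinized and analysed by UPLC-HRMS. ORN and CYSS peak areas were normalized to C13 internal standards and the ratio taken versus 0.1% DMSO.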

A short description of experiment [2]: ACEA_AR_agonist_AUC_viability: ACEA Biosciences xCELLigence Real-Time Cell Analysis on Androgen Receptor Agonism for Viability (AID 2283775).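 On AC50: viability read 80 hours after compound addition.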 The gist of the method:
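Real-time impedance tracking of 22Rv1 growth, readings every 5 min for 5 h then hourly; area-under-curve viability endpoint at 80 hours, relative to DMSO. Compounds at eight concentrations, 1:4 steps, top 100 uM, n = 2.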

Experiment [3] in a line: ACEA_ER_AUC_viability: ACEA Biosciences xCELLigence Real-Time Cell Analysis on Estrogen Receptor Agonism for Viability (AID 2283782).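 Further: continuous compound exposure with impedance area under curve over 80 h; hit means loss of impedance signal meaning reduced cell growth or viability.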 In outline:
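T-47D human breast cells in phenol red-free RPMI1640 with 10% charcoal-stripped FBS were dosed with an 8-point 1:4 dilution series from 100 uM top final concentration, in duplicate. Impedance-based growth was followed for 80 h; AUC analysed versus DMSO.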

A short description of experiment [4]: CEETOX_H295R_MTT_cell_viability: Viability Assessment in the CeeTox HT-H295R MTT Assay (AID 2283718; active means hit-call score of the fitted dose curve at least 0.9, where 1 is the maximum; inactive means score below 0.9;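 on AC50: curve fitted both ways so AC50 may mark viability loss or gain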). In outline:
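H295R cells prestimulated 48 h with 10 uM forskolin, then exposed 48 h to test chemical (0.1% DMSO final). Viability by MTT (0.5 mg/ml, 4 h, 37 C), absorbance 570/650 nm; percent change versus DMSO, bidirectional fit.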

Experiment [5] in a line: ACEA_AR_antagonist_AUC_viability: ACEA Biosciences xCELLigence Real-Time Cell Analysis on Androgen Receptor Antagonism for Viability (AID 2283776).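 Further: hits lower the growth signal relative to DMSO meaning cytotoxicity.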 In outline:
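22Rv1 human prostate cancer cells were seeded on electrode plates, monitored overnight, then exposed to eight 1:4 dilutions from 100 uM final. Impedance-based growth kinetics at 80 h gave an AUC viability endpoint normalized to DMSO.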

The target of the next experiment is AR (gene 367) (UniProt P10275). Briefly: ACEA_AR_agonist_80hr: ACEA Biosciences xCELLigence Real-Time Cell Analysis on Androgen Receptor Agonism for Proliferation (AID 2283783).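 Further: hits increase impedance growth signal above DMSO baseline.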 In outline: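 22Rv1 human prostate cancer cells were seeded after preconditioning in assay medium and monitored overnight, then dosed in an eight-point 1:4 dilution series from 100 uM (≤0.5% DMSO). Impedance-based growth was read at 80 h, gain-of-signal versus DMSO.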
AR (gene 367), sequence (P10275 whole entry, looked up): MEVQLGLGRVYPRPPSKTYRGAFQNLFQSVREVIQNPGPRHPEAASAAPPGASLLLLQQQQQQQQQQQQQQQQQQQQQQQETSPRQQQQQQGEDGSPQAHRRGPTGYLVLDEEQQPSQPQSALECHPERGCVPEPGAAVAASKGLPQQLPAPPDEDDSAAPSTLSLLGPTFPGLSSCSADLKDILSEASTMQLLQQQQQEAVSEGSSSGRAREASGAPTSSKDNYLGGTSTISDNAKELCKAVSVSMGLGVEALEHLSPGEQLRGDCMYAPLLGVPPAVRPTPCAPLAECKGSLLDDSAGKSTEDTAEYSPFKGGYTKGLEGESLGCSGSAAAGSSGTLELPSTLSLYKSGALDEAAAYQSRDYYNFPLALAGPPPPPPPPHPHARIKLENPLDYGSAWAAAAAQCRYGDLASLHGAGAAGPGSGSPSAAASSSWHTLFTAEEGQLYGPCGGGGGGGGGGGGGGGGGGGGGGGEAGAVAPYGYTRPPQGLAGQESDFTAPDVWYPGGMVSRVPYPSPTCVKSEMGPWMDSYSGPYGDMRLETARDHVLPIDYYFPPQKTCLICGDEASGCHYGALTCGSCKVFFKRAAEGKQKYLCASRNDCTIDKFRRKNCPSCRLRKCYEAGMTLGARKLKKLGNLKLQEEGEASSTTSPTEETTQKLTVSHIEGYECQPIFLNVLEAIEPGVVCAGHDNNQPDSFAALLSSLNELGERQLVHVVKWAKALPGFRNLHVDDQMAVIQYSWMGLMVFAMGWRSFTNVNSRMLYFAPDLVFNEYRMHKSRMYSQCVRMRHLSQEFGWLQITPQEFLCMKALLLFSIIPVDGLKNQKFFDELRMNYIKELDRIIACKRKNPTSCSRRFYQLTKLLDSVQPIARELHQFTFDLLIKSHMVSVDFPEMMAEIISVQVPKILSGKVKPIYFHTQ

The subject of experiment [6] is Thyroperoxidase (TPO), gene 54314. Briefly: CCTE_Simmons_AUR_rTPO: CCTE's Amplex UltraRed Assay for Thyroperoxidase (TPO) Inhibition, Simmons Lab (AID 2283662).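 Further: potency for loss of signal meaning inhibition of peroxidase activity.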 The gist of the method:
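Rat thyroid microsomes (5 ug protein) with 25 uM Amplex UltraRed and 300 uM H2O2 in 200 mM phosphate buffer, 30 min at 37C in dark; fluorescence 544/590 nm. Eight concentrations, 5 nM–87.5 uM final, 0.5% DMSO, triplicate biological replicates.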

Experiment [7] concerns the target Luciferin 4-monooxygenase (Photinus pyralis) (UniProt P08659). Kind of experiment: CCTE_Simmons_QuantiLum_inhib_2: CCTE's Firefly Luciferase Inhibition Assay, Simmons Lab (AID 2283767). The gist of the method: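 Luminescence loss relative to DMSO vehicle defines inhibition; detection reagent containing 150 uM D-luciferin and 147 uM dATP (final, pH 7.8) is injected immediately before each read. Enzyme is preincubated with an 8-point titration (5 nM–87.5 uM final) for 30 min at 37C.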

A short description of experiment [8]: CCTE_Simmons_CellTiterGLO_HEK293T: Viability Assessment in CCTE's Assays for Thyroperoxidase (TPO) Inhibition, Simmons Lab (AID 2283665). In outline:
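HEK293T, 10 000 cells/well, DMEM + 1% FBS; 8-pt titration 5 nM–87.5 uM [final], 0.5% DMSO; 24 hr, 37C, 5% CO2; CellTiter-Glo luminescence; n=3 biological replicates.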
A general note: ATP-based viability assays read luminescence as a measure of living cells.

Results filed as inconclusive are left out. The source made the active and inactive calls. How the source made its calls, unless noted: active means hit-call score of the fitted dose curve at least 0.9, where 1 is the maximum; inconclusive means response in the unintended direction; inactive means score below 0.9.

Luciferin 4-monooxygenase (Photinus pyralis), sequence (P08659 whole entry, looked up): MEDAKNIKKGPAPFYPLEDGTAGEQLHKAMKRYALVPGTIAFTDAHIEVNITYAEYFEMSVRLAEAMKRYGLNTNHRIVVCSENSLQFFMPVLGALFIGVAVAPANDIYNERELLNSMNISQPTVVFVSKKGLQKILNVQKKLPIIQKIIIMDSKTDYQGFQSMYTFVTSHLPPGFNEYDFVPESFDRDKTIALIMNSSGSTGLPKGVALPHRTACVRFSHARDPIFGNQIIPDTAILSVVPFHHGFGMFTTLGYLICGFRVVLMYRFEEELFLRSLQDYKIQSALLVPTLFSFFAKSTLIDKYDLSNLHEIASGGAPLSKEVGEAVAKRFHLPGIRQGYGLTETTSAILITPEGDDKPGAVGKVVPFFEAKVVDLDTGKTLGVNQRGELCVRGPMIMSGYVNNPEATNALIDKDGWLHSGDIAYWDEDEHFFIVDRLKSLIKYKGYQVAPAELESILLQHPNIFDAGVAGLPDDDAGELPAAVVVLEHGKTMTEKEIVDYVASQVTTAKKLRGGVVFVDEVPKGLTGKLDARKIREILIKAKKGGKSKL

Broadly, the AC50 is the midpoint of the concentration-response curve, whichever way the signal moves. As for `CN(C)c1ccc(N=Nc2ccccc2C(=O)O)cc1`, the AC50 was 37.5 µM (active) in [1], 6.64 µM (active) in experiment [2] and 11.8 µM (active) in experiment [3].
On to `O=C(C=Cc1ccccc1)OCc1ccccc1`, for which the result in experiment [4], in [5] and in [3] was inactive.
In the case of `S=C(NC1CCCCC1)NC1CCCCC1`, the compound was classed as inactive in [4] and in [3].
Consider `CCCCC/C=C\CCC=O`, for which the outcome (in experiment [4]; in experiment [5]; in experiment [3]; in the experiment with AR (gene 367)) was inactive. In addition, the AC50 in experiment [2] was 16.6 µM (active).
In the case of `C1=Cc2ccccc2C1`, the AC50 in [6] was 43.6 µM (active). Also, the outcome in experiment [7], in experiment [2], in experiment [5] and in [3] was inactive.
For `CN(C)c1ccc(C(=N)c2ccc(N(C)C)cc2)cc1`, the AC50 in experiment [6] was 31.6 µM (active); in [4], 0.0018 µM (active); in experiment [2], 3.18 µM (active); in experiment [5], 3.19 µM (active); in experiment [3] it was 32.3 µM (active). Moreover, the compound was classed as inactive in [8] and in [7].
`CCOC(=O)Cc1cccc2ccccc12`: the call in [4] was inactive. Further, the AC50 in [3] is 50 µM (active).
For `Cc1ccc(C(C)c2ccc(C)c(C)c2)cc1C`, the compound was classed as inactive in experiment [4], in experiment [2] and in experiment [5]. The AC50 in experiment [3] was 50 µM (active).
Regarding `O=C1CCCCCCCCCCC(=O)OCCO1`, the outcome in [1] was inactive. Also, the AC50 in [3] is 68.3 µM (active).
